# Source: PubChem BioAssay AID686978 (National Center for Advancing Translational Sciences (NCATS), 2013)
# Screen size: about 420,000 compounds; about 64,000 (15%) were called active. Another 27% or so got no clear call; they are omitted. Calls come from the whole dose curve; as a rule, active = well fitted inhibition curve with a large enough effect; inconclusive = small, poorly fitted or top-dose-only effect; inactive = flat fitted curve, though single readings scatter. These entries were drawn from the full list.
# Assay: qHTS for Inhibitors of human tyrosyl-DNA phosphodiesterase 1 (TDP1): qHTS in cells in absence of CPT; note: nearly all actives have a fitted effect of over 55% in size
# Conditions: DT40 Tdp1-/- hTDP1 cells, no CPT, ATP luminescence, 48 h; activity change, negative = growth inhibition: at 46.2 µM (top of the series)
# In short: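 Chicken DT40 Tdp1-/- cells complemented with human TDP1, screened without camptothecin (DMSO vehicle only), 400 cells/well. Compounds pin-transferred, cells incubated at 37 °C for at least 48 hr. Growth read as ATP-dependent luminescence (CellTiter-Glo, 30 min at RT).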
# % is set by controls: 0 for no effect and ±100 for the full control effect; potency is the fitted concentration of half-maximal effect.
Compound,Potency,"activity change, negative = growth inhibition"
COc1cc(/C=C(\C#N)c2nc3ccccc3[nH]2)ccc1O,23.1 µM (active),–
COc1ccccc1CNC(=O)CCCCn1c(=O)c2ccccc2n(CC(=O)Nc2cc(Cl)ccc2C)c1=O,10.3 µM (active),–
O=C(c1ccc(CS(=O)Cc2ccccc2Cl)o1)N1CCN(c2ccccc2)CC1 (stereo not drawn),20.6 µM (active),–
CCOC(=O)C1=C(O)/C(=C/c2ccc(OCC(=O)Nc3ccc(C)cc3)cc2)N=C1C,–,-4.71% (inactive)
Cc1ccc(C)c(N2CCN(C(c3ccccc3)c3nnc(-c4ccccc4)o3)CC2)c1 (stereo not drawn),23.1 µM (active),–
O=C(CCCCCNC(=O)c1ccccc1)N/N=C/c1ccccc1,–,-5.59% (inactive)
CN1C2CCC1CC(NC(=O)c1ccc([N+](=O)[O-])cc1)C2 (stereo not drawn),–,-21.8% (inactive)
O=C(CCc1nnc2ccc(NCc3ccccc3Cl)nn12)NCC1CCN(C2CCCC2)C1 (stereo not drawn),–,-15.2% (inactive)
CCOc1c2ccc(C(=O)NCc3ccc(OC(F)(F)F)cc3)cc2nn1C,–,-6.96% (inactive)
COc1ccc(NC(=O)Cn2nnc(C(=O)NCCc3ccc(OC)c(OC)c3)c2N)cc1,–,0.857% (inactive)
Cc1nnc(SCC(=O)N2CCOCC2)[nH]c1=O,–,0.581% (inactive)
CC1=C(C(=O)Nc2cc(C)ccn2)C(c2cnn(C)c2)C2=C(CC(c3ccccc3)CC2=O)N1 (stereo not drawn),–,-9.41% (inactive)
Cn1c(SCC(=O)N2CCCC2)nnc1-c1ccc2c(c1)OCO2,–,18.9% (inactive)
COc1cc(NS(=O)(=O)c2ccccc2)ccc1-n1nc(C)cc1C,–,-20% (inactive)
Cc1cccc(N=Nc2c(O)[nH]c3ccc(F)cc23)c1,–,-23.1% (inactive)
CC(C)c1nc2cc(C(=O)NC(C)c3cnn(C)c3)ccc2o1 (stereo not drawn),–,-0.753% (inactive)
Cc1cc(C)c2c(n1)sc1c(=O)n(-c3ccccc3)c(=O)[nH]c12,–,-7.07% (inactive)
COC(=O)CSC1=C(C#N)C(c2ccccc2OC)C(C(=O)OC)C(=O)N1 (stereo not drawn),–,-2.46% (inactive)
O=C(Nc1cccc(S(=O)(=O)Nc2ccc(Cl)cc2)c1)c1ccc2c(c1)OCCO2,10.3 µM (active),–
CN(CCO)Cc1csc2ccc(Br)cc12,–,-27.8% (inactive)

Compound,Potency,"activity change, negative = growth inhibition"
CCC(=O)/C(=C(/O)c1ccccc1)c1nc2ccccc2[nH]1,–,-0.407% (inactive)
CCOC(=O)C(C)n1cnc2scc(-c3ccc(C)c(C)c3)c2c1=O (stereo not drawn),–,2.91% (inactive)
CC(C)c1cc(NCc2ccccn2)n2c(nc3ccccc32)c1C#N,11.6 µM (active),–
COc1cc(/C=N/NC(=O)CNC(=O)c2ccncc2)ccc1OC(C)=O,–,5.66% (inactive)
CCCCCCCNc1nc(Cl)nc(NCCO)n1,–,-13.2% (inactive)
Cc1cc(Br)ccc1NC(=O)Cn1cnc2sc(C)c(S(=O)(=O)N3CCN(C)CC3)c2c1=O,–,1.29% (inactive)
Cn1c(=O)c(=O)n(C)c2cc(S(=O)(=O)NCCc3ccccc3)ccc21,–,-4.87% (inactive)
COCC(C)NC(=O)COc1nncc2ccccc12 (stereo not drawn),–,-1.48% (inactive)
COc1cc(OC)cc(C(=O)NNC(=O)CNC(=O)c2ccc(Br)o2)c1,–,-1.82% (inactive)
O=C(NCCN1CCOCC1)Nc1cccc(Cl)c1,–,2.52% (inactive)
CN(C)S(=O)(=O)c1cccc(C(=O)Nc2cccnc2)c1,–,-5.49% (inactive)
COc1ccc(Cl)cc1-n1c(=S)sc2c(=O)n(-c3ccc(F)cc3)c(SCC(=O)O)nc21,–,1.54% (inactive)
COc1ccc(CNC(=O)c2ccc(-c3cccnc3)c3ccoc23)cc1OC,18.4 µM (active),–
C/C(CC(=O)NC(C)c1ccccc1)=N\NC(N)=S (stereo not drawn),–,2.8% (inactive)
O=C(CSc1nc2ccccc2o1)N1CCN(c2ccccc2)CC1,–,-26.2% (inactive)
COCCNC(=O)c1onc(CSc2cccc(C)c2)c1C(=O)O,–,-8.38% (inactive)
COc1cc(OC)c(C2C=C(C(=O)O)Nc3ncnn32)cc1OC (stereo not drawn),–,31.7% (inactive)
CC(=O)Nc1cccc(-c2ccnc3c2CC(C)(C(=O)NCc2ccccc2)O3)c1 (stereo not drawn),0.92 µM (active),–
O=S1(=O)CC(NCc2ccccc2)C(Nc2ccc(Cl)cc2)C1 (stereo not drawn),–,1.7% (inactive)
Cc1cc(C)nc(NS(=O)(=O)c2ccc(NC(=O)c3cc(=O)c4ccc(C)c(C)c4o3)cc2)n1,–,-12.7% (inactive)

Compound,Potency,"activity change, negative = growth inhibition"
CC(=O)c1ccc(NS(=O)(=O)c2ccc(-c3cc(C)no3)s2)cc1,–,-26.9% (inactive)
CCCCCOc1ccc(/C=C/C(=O)NCCc2nc3ccccc3[nH]2)cc1OC,9.2 µM (active),–
O=C(CSc1nc(-c2ccco2)cc(C(F)(F)F)n1)NCc1cccs1,–,-24.4% (inactive)
Cc1c(NC(=O)CSc2nnc(-c3cccnc3)n2N)c(=O)n(-c2ccccc2)n1C,–,15% (inactive)
O=C(Nc1ccc2oc(-c3ccc4ccccc4c3)nc2c1)c1cccs1,23.1 µM (active),–
O=C(Nc1cccc(OCC(=O)N2CCOCC2)c1)C1CCCCC1,–,-2.37% (inactive)
CCc1nc2ccc(C(=O)NC3CCN(Cc4ccccc4)CC3)cn2c1N(C)CCN1CCOCC1,–,-24.4% (inactive)
CC(C)NC(=O)Nc1ccc2c(c1)C(=O)N([C@H](C)CO)C[C@H](C)[C@@H](CN(C)Cc1ccc(C(F)(F)F)cc1)OCCCC[C@@H](C)O2,–,-20.4% (inactive)
O=C1c2ccncc2C(=O)N1C1CCCCC1,–,3.68% (inactive)
COc1cc(NC(=O)c2cccs2)ccc1NC(=O)c1ccccc1Cl,–,-19.8% (inactive)
NS(=O)(=O)c1cccc(NC(=O)CC23CC4CC(CC(Br)(C4)C2)C3)c1,–,-2.07% (inactive)
CC(=O)Nc1ccccc1Sc1ccc2c3c(cccc13)C(=O)N(c1ccc(C)cc1)C2=O,16.4 µM (active),–
COc1ccccc1C1C(C(=O)N2CCCCC2)=C(C)Nc2nc3ccccc3n21 (stereo not drawn),–,2.64% (inactive)
COc1ccc(C2CC(=O)C=C(NCC3CCCO3)C2)cc1 (stereo not drawn),–,0.462% (inactive)
CC1Cc2cc(S(=O)(=O)CCC(=O)NCc3ccc(Cl)cc3)ccc2N1C(=O)C1CC1 (stereo not drawn),4.61 µM (active),–
COc1ccc(-c2nn(-c3ccccc3)cc2/C=C\C(=O)N2CCOCC2)cc1[N+](=O)[O-],–,2.01% (inactive)
O=C(Cn1c(=O)sc2ccccc21)Nc1ccc2c(c1)OCCO2,–,-13.3% (inactive)
O=C(NCc1ccco1)c1nc2ncccn2n1,–,-9.65% (inactive)
